# Source: PubChem BioAssay (EPA / NIEHS)
# The source made the active and inactive calls. How the source made its calls: active means hit-call score of the fitted dose curve at least 0.9, where 1 is the maximum; inactive means score below 0.9.
# Experiments:
# [1] = ATG_GLI_CIS: Attagene CIS-FACTORIAL HepG2 Assay for human Zinc Finger Protein GLI1 (AID 2282945); conditions: HepG2, Attagene cis-factorial reporter mRNA, GLI element; actives raise or lower the signal
# Method in brief: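 Bidirectional curve fits relative to DMSO, using reporter mRNA levels from RT-PCR plus capillary electrophoresis. Cells were HepG2 transiently carrying cis-regulated reporter constructs, harvested 24 h after dosing.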
# [2] = molecular target: Bile acid receptor (Homo sapiens) (UniProt Q96RI1); assay: ATG_IR1_CIS: Attagene CIS-FACTORIAL HepG2 Assay for human Nuclear Receptor Subfamily 1 Group H Member 4 (NR1H4), IR1 submotif (AID 2282946); conditions: IR1 reporter transcription, actives raise or lower the signal
# Method in brief: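 HepG2 cells transiently transfected with multiplexed cis-element reporter units read endogenous transcription factor activity. After 24 h compound exposure, reporter mRNA was quantified by RT-PCR, fluorescent labelling, HpaI digestion and capillary electrophoresis; bidirectional fitting versus DMSO baseline.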
# [3] = ATG_M_32_CIS: Attagene CIS-FACTORIAL HepG2 Assay for M32 Transcription Factor (Internal Marker) (AID 2282949); conditions: HepG2 Attagene cis-factorial M32 reporter, mRNA; actives raise or lower the signal;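 further: background control marker of the multiplexed CIS panel rather than a real target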
# Method in brief: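 HepG2 transfectants (cis-regulated reporter transcription units) dosed 24 h. Reporter mRNA by RT-PCR plus CE, analysed as gain or loss relative to DMSO.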
# [4] = ATG_M_06_CIS: Attagene CIS-FACTORIAL HepG2 Assay for M06 Transcription Factor (Internal Marker) (AID 2282950); conditions: HepG2 Attagene CIS-FACTORIAL M06 internal marker reporter; actives raise or lower the signal
# Method in brief: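 Internal background marker within multiplexed cis-reporter HepG2 system. Cells transiently transfected, dosed 24 h; reporter mRNA measured by RT-PCR, HpaI digestion and capillary electrophoresis. Bidirectional fit relative to DMSO.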
# [5] = molecular target: Hepatocyte nuclear factor 6 (Homo sapiens) (UniProt Q9UBC0); assay: ATG_HNF6_CIS: Attagene CIS-FACTORIAL HepG2 Assay for human Hepatocyte Nuclear Factor 6 (HNF6) (AID 2282952); conditions: HepG2 Attagene cis-factorial HNF6 reporter transcription; actives raise or lower the signal
# Method in brief: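 Activity values derive from bidirectional fitting against DMSO of reporter mRNA levels, measured by capillary electrophoresis of labelled RT-PCR products from HepG2 cells exposed 24 h.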
# [6] = molecular target: Heat shock factor protein 1 (Homo sapiens) (UniProt Q00613); assay: ATG_HSE_CIS: Attagene CIS-FACTORIAL HepG2 Assay for human Heat Shock Transcription Factor 1 (HSE) (AID 2282953); conditions: HepG2 HSE cis-reporter, Attagene RNA transcription; actives raise or lower the signal
# Method in brief: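 HepG2 cells transfected with cis-promoter reporter units sensing endogenous transcription factor activity; reporter mRNA quantified 24 h post-dose by RT-PCR and capillary electrophoresis of 6-FAM-labelled products. Bidirectional fitting against DMSO.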
# [7] = ATG_MRE_CIS: Attagene CIS-FACTORIAL HepG2 Assay for human Metal Responsive Element (MRE) (AID 2282954); conditions: HepG2 MRE cis-reporter transcription, Attagene multiplex; actives raise or lower the signal
# Method in brief: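 Endogenous MRE-dependent transcription read as reporter mRNA in transiently transfected human HepG2 cells at 24 h. RNA reverse-transcribed, PCR-amplified, labelled and resolved by capillary electrophoresis; gain or loss relative to DMSO.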
# [8] = ATG_ISRE_CIS: Attagene CIS-FACTORIAL HepG2 Assay for human Interferon Regulatory Factor 1 (IRF1) binding to an Interferon-Stimulated Response Element (ISRE) (AID 2282948); conditions: HepG2 ISRE cis-reporter (Attagene), mRNA transcription readout; actives raise or lower the signal
# Method in brief: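 Signal reflects induction or loss of ISRE-linked reporter mRNA in transiently transfected HepG2 cells after a 24 h treatment, detected by fluorescent RT-PCR fragments on capillary electrophoresis and normalised to DMSO.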
# [9] = molecular target: Hypoxia-inducible factor 1-alpha (Homo sapiens) (UniProt Q16665); assay: ATG_HIF1a_CIS: Attagene CIS-FACTORIAL HepG2 Assay for human Hypoxia Inducible Factor 1 (HIF1A) (AID 2282951); conditions: HepG2 Attagene cis-factorial HIF1a reporter transcription; actives raise or lower the signal
# Method in brief: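 Endogenous-TF cis reporter readout, human HepG2 cells, 24 h incubation; mRNA detected via RT-PCR and capillary electrophoresis fluorescence; DMSO-normalised bidirectional fitting.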
# [10] = ATG_GRE_CIS: Attagene CIS-FACTORIAL HepG2 Assay for human Glucocorticoid Response Elements (GRE) (AID 2282947); conditions: HepG2 GRE cis-reporter, Attagene multiplex mRNA; actives raise or lower the signal
# Method in brief: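 Reporter transcripts read by RT-PCR with capillary electrophoresis fluorescence after a 24 h chemical exposure of HepG2 cells transiently transfected with multiple cis-element reporter units. Gain or loss fitted against DMSO.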
# Sequence of Heat shock factor protein 1 (Homo sapiens) (Q00613 whole entry, looked up): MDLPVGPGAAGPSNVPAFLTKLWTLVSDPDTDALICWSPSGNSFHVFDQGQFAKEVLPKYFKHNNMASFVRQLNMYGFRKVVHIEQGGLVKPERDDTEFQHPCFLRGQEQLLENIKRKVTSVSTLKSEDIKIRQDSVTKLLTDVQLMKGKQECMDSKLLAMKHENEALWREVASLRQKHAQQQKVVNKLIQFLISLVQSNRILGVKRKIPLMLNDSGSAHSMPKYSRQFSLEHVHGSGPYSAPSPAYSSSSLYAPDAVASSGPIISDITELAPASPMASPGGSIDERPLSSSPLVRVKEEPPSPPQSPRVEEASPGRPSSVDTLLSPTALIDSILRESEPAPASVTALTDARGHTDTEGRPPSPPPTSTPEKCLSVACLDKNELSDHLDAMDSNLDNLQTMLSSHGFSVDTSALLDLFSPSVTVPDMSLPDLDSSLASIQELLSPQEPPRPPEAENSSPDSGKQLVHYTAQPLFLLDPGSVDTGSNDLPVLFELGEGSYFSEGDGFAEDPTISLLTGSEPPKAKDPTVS
# Sequence of Hypoxia-inducible factor 1-alpha (Homo sapiens) (Q16665 whole entry, looked up): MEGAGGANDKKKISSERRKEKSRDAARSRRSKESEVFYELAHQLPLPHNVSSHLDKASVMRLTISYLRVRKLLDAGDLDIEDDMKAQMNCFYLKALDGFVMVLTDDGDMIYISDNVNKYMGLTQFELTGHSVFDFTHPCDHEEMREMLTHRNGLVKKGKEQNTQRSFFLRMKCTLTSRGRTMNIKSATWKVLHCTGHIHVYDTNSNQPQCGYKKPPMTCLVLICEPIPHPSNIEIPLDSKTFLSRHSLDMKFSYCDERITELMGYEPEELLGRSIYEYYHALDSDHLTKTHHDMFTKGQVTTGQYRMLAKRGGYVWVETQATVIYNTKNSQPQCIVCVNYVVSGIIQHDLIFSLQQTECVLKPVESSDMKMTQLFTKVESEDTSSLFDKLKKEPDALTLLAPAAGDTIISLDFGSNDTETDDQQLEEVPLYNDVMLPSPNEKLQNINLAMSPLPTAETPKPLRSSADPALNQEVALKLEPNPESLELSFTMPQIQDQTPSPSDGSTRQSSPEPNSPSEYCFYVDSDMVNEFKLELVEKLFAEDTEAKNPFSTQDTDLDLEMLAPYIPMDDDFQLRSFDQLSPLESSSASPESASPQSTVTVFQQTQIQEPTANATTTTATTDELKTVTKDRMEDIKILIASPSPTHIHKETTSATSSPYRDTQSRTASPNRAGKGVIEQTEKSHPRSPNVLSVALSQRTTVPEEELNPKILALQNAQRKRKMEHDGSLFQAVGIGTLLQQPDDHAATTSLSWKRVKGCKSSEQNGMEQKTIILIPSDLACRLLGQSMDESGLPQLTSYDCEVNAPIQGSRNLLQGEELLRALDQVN
# Sequence of Bile acid receptor (Homo sapiens) (Q96RI1 whole entry, looked up): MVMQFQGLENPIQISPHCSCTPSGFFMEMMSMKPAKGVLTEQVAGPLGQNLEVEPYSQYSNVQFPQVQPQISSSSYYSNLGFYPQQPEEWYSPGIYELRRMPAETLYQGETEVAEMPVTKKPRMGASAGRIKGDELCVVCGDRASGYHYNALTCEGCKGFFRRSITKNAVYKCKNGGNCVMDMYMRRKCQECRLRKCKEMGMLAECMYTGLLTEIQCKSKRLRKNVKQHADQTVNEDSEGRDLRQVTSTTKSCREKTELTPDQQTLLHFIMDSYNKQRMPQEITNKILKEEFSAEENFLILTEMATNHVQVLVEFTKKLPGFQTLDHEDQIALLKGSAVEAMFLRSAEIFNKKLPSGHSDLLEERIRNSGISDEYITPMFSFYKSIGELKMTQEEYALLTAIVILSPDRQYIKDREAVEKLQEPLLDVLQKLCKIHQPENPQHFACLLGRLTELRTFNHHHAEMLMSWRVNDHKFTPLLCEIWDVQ
# Sequence of Hepatocyte nuclear factor 6 (Homo sapiens) (Q9UBC0 whole entry, looked up): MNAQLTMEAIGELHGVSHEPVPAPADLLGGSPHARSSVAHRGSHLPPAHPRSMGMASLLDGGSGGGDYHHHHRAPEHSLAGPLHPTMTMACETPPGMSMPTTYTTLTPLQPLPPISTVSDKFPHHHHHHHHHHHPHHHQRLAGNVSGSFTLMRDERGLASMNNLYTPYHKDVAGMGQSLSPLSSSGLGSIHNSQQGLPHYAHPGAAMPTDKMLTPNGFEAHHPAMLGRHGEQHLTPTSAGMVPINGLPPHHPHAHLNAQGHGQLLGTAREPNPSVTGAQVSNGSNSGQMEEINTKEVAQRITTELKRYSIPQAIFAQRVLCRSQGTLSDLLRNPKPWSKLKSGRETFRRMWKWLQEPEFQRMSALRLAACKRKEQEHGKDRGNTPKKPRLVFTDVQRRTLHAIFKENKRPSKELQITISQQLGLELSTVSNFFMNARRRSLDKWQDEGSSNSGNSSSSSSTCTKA
smiles,measurement,setting,value
COc1cc2c(c(OC)c1OC)-c1ccc(OC)c(=O)cc1[C@@H](NC(C)=O)CC2,outcome,[1],inactive
same,AC50,[2],0.0925 µM (active)
same,outcome,[3],inactive
same,outcome,[4],inactive
same,outcome,[5],inactive
same,outcome,[6],inactive
same,outcome,[7],inactive
CC(C)CC(C)O (configuration not stated),outcome,[1],inactive
same,outcome,[2],inactive
same,outcome,[3],inactive
same,outcome,[4],inactive
same,outcome,[5],inactive
same,outcome,[6],inactive
COCc1nnc(-c2ccc[n+]([O-])c2)n1-c1c(Cl)c(Cl)cc2[nH]c(=O)c(=O)[nH]c12,outcome,[1],inactive
same,outcome,[2],inactive
same,outcome,[3],inactive
same,outcome,[4],inactive
same,outcome,[5],inactive
same,outcome,[7],inactive
CCN(CC)C(=S)SSC(=S)N(CC)CC,AC50,[1],153 µM (active)
same,AC50,[2],67.8 µM (active)
same,outcome,[3],inactive
same,outcome,[4],inactive
same,AC50,[6],111 µM (active)
same,AC50,[7],148 µM (active)
C=CN1CCCC1=O,outcome,[1],inactive
same,outcome,[8],inactive
same,outcome,[3],inactive
same,outcome,[4],inactive
same,outcome,[9],inactive
same,outcome,[5],inactive
same,outcome,[6],inactive
CC1(C)C(=O)N(Cl)C(=O)N1Cl,outcome,[1],inactive
same,outcome,[10],inactive
same,outcome,[3],inactive
same,outcome,[4],inactive
same,outcome,[9],inactive
same,outcome,[5],inactive
same,outcome,[6],inactive
same,outcome,[7],inactive
O=C(O)c1ccc2c(c1)nc(C(=O)NC1CCN(C3CC3)CC1)n2Cc1cc(-c2ccc(Cl)s2)on1,outcome,[1],inactive
same,outcome,[2],inactive
same,outcome,[3],inactive
same,outcome,[4],inactive
same,outcome,[5],inactive
CC(C)c1nnc2ccc(-c3ocnc3-c3cc(F)ccc3F)cn12,outcome,[1],inactive
same,outcome,[10],inactive
same,outcome,[8],inactive
same,outcome,[3],inactive
same,outcome,[4],inactive
same,AC50,[7],100 µM (active)
CCCc1ccccc1,outcome,[1],inactive
same,outcome,[8],inactive
same,outcome,[3],inactive
same,outcome,[4],inactive
same,outcome,[5],inactive
same,outcome,[6],inactive
CCCCCCCCCCCCCCO,outcome,[1],inactive
same,outcome,[8],inactive
same,outcome,[3],inactive
same,outcome,[4],inactive
same,AC50,[5],177 µM (active)
CCn1nc(C)c2c1C(=O)NCC(c1ccc(O)cc1)=N2,outcome,[1],inactive
same,outcome,[3],inactive
same,outcome,[4],inactive
same,outcome,[5],inactive
same,outcome,[7],inactive
NC(=O)NN=Cc1ccc([N+](=O)[O-])o1,outcome,[1],inactive
same,outcome,[3],inactive
same,outcome,[4],inactive
same,outcome,[5],inactive
same,outcome,[6],inactive
same,outcome,[7],inactive
Cn1cc[nH]c1=S,outcome,[1],inactive
same,outcome,[8],inactive
same,outcome,[3],inactive
same,outcome,[4],inactive
same,outcome,[6],inactive
O=c1[nH]cnc2c1ncn2[C@H]1CC[C@@H](CO)O1,outcome,[1],inactive
same,outcome,[3],inactive
same,outcome,[4],inactive
same,outcome,[9],inactive
same,outcome,[5],inactive
CCCCOC(=O)c1ccccc1,outcome,[1],inactive
same,outcome,[8],inactive
same,outcome,[3],inactive
same,outcome,[4],inactive
same,outcome,[5],inactive
same,outcome,[7],inactive
OCc1ccccc1,outcome,[1],inactive
same,outcome,[8],inactive
same,outcome,[3],inactive
same,outcome,[4],inactive
same,outcome,[9],inactive
same,outcome,[5],inactive
same,outcome,[7],inactive
O=S1(=O)CCCO1,outcome,[1],inactive
same,outcome,[3],inactive
same,outcome,[4],inactive
same,outcome,[5],inactive
NC(=O)N1c2ccccc2C=Cc2ccccc21,outcome,[1],inactive
same,outcome,[3],inactive
same,outcome,[4],inactive
same,outcome,[5],inactive
same,outcome,[6],inactive
O=C(N[C@H](CO)[C@H](O)c1ccc([N+](=O)[O-])cc1)C(Cl)Cl,outcome,[1],inactive
same,outcome,[8],inactive
same,outcome,[3],inactive
same,outcome,[4],inactive
same,outcome,[5],inactive
CC(=O)c1ccccc1,outcome,[1],inactive
same,outcome,[3],inactive
same,outcome,[4],inactive
same,outcome,[9],inactive
same,outcome,[5],inactive
OCC(CO)(CO)CO,outcome,[1],inactive
same,outcome,[3],inactive
same,outcome,[4],inactive
same,outcome,[5],inactive
same,outcome,[6],inactive
c1ccc2c(c1)-c1cccc3c1c-2cc1ccccc13,outcome,[1],inactive
same,outcome,[3],inactive
same,outcome,[4],inactive
same,outcome,[5],inactive
same,outcome,[7],inactive
OCCNCCO,outcome,[1],inactive
same,outcome,[8],inactive
same,outcome,[3],inactive
same,outcome,[4],inactive
same,outcome,[5],inactive
same,outcome,[7],inactive
CCc1ccc(O)c(C(C)(C)C)c1,outcome,[1],inactive
same,outcome,[3],inactive
same,outcome,[4],inactive
same,AC50,[9],56.3 µM (active)
same,outcome,[5],inactive
same,outcome,[6],inactive
same,outcome,[7],inactive
CCCCN1C(=O)[C@@H]([C@H](O)C2CCCCC2)NC(=O)C12CCN(Cc1ccc(Oc3ccc(C(=O)O)cc3)cc1)CC2,outcome,[1],inactive
same,AC50,[8],93.5 µM (active)
same,outcome,[3],inactive
same,outcome,[4],inactive
same,outcome,[9],inactive
same,outcome,[5],inactive
same,AC50,[7],75.8 µM (active)
CCCCCCCCN(C)C,outcome,[1],inactive
same,outcome,[8],inactive
same,outcome,[3],inactive
same,outcome,[4],inactive
same,outcome,[5],inactive
CCc1cccc(CC)c1N,outcome,[1],inactive
same,outcome,[3],inactive
same,outcome,[4],inactive
same,outcome,[9],inactive
same,outcome,[5],inactive
same,outcome,[6],inactive
same,outcome,[7],inactive
NC(N)=O,outcome,[1],inactive
same,outcome,[8],inactive
same,outcome,[3],inactive
same,outcome,[4],inactive
same,outcome,[5],inactive
same,outcome,[7],inactive
O=C(O)CO,outcome,[1],inactive
same,outcome,[8],inactive
same,outcome,[3],inactive
same,outcome,[4],inactive
same,outcome,[5],inactive
c1ccc2ncccc2c1,outcome,[1],inactive
same,outcome,[3],inactive
same,outcome,[4],inactive
same,outcome,[9],inactive
same,outcome,[5],inactive
same,outcome,[6],inactive
same,outcome,[7],inactive
OC(CCl)CCl,outcome,[1],inactive
same,outcome,[8],inactive
same,outcome,[3],inactive
same,outcome,[4],inactive
same,outcome,[5],inactive
same,outcome,[7],inactive
O=C1CN(N=Cc2ccc([N+](=O)[O-])o2)C(=O)N1,outcome,[1],inactive
same,outcome,[8],inactive
same,outcome,[3],inactive
same,outcome,[4],inactive
same,AC50,[9],27.3 µM (active)
same,outcome,[6],inactive
same,outcome,[7],inactive
CCOC(N)=O,outcome,[1],inactive
same,outcome,[8],inactive
same,outcome,[3],inactive
same,outcome,[4],inactive
same,outcome,[5],inactive
same,outcome,[6],inactive
O=C(NO)C1(NS(=O)(=O)c2ccc(Oc3ccc(F)cc3)cc2)CCOCC1,outcome,[1],inactive
same,outcome,[3],inactive
same,outcome,[4],inactive
same,outcome,[9],inactive
same,outcome,[5],inactive
same,outcome,[6],inactive
CNC(C)=O,outcome,[1],inactive
same,outcome,[3],inactive
same,outcome,[4],inactive
same,outcome,[5],inactive
same,outcome,[6],inactive
same,outcome,[7],inactive
CCCCC(CC)C(=O)OCCOCCOCCOC(=O)C(CC)CCCC (configuration not stated),outcome,[1],inactive
same,outcome,[8],inactive
same,outcome,[3],inactive
same,outcome,[4],inactive
same,outcome,[5],inactive
same,outcome,[6],inactive
